Measurements taken from PubChem BioAssay (NCI).
About 83,000 compounds went through this panel and 20% of them were active in at least one assay; those are over-represented in the sample as a whole.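 Single-dose data. Exposure time 48 hours. Values below 10 considered active.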 Values without a mark were called inactive. Activity calls are given as the source filed them.

Test system: OVCAR-5 ovarian
Experiment: NCI-60 one-dose screen, 48 h (100 = growth as untreated, 0 = no growth, -100 = all killed)
Details: 10 µM unless noted

Row | Structure (SMILES) | growth
1 | COc1ccc(-n2c(=O)sc3c(Cl)nc(C)nc32)c(OC)c1 | 92%
2 | O=C(Nc1ccc(Cl)c(Cl)c1)NS(=O)(=O)c1cnccc1Oc1ccc(F)cc1 | 82.7%
3 | S=C(S)NCCc1c[nH]c2ccccc12 | 102%
4 | COc1ccc(Nc2[nH]n3c(=O)cc(-c4ccccc4)nc3c2C(=O)Nc2ccc(C)cc2)c(OC)c1 | 92%
5 | COc1ccc(-n2c(=S)sc3c(Cl)nc(C)nc32)c(OC)c1 | 87%
6 | COc1ccc(-c2ccc(C)n2-c2ccc(-c3nc4ccccc4s3)cc2)cc1 | 101%
7 | COc1cc(/C(C#N)=C/c2ccc3c(c2OC)OCO3)cc2c1OCO2 | 42.7%
8 | Cc1ccc2ccccc2c1C[n+]1ccccc1 | 116%
9 | COc1ccc(-c2ccc(-c3ccc(-c4ccc(C(=N)N)cc4)s3)s2)cc1OC | -12.2% (active)
10 | O=C(CSc1nc2ccccc2[nH]1)Nc1ccc(-c2nc3ccccc3s2)c(Cl)c1 | 20.4%
11 | O=c1ccn(-c2ncnc3nc[nH]c23)cc1 | 93.8%
12 | CN(C[C@H]1Cc2c(cccc2N2CCN(c3ncccn3)CC2)CN1)[C@H]1CCCc2cccnc21 | 52.8%
13 | COc1ccc(Nc2nn3c(-c4ccccc4)cc(-c4ccccc4)nc3c2C(N)=O)c(OC)c1 | 63.6%
14 | COc1cc(-c2nn(-c3cccc(NC(=O)Nc4cccc(C(F)(F)F)c4)c3)cc2-c2ccncc2)ccc1Cl | 28.2%
15 | COc1ccc(C2C=C(c3ccc(Cl)cc3)N=C3SC=C(C)N32)c(Br)c1 (centres undefined) | 67%
16 | O=C1C2(c3ccccc3)C(c3ccccc3)=C(c3ccccc3)C1(c1ccccc1)C1CC=CC12 (centres undefined) | 97.9%
17 | CC(=O)Oc1csc(N(C(C)=O)c2cccc(C(F)(F)F)c2)n1 | 96.2%
18 | COc1ccc(C2C=C(c3ccc(OC)c(OC)c3)N=C3SC=C(C)N32)c(Br)c1 (centres undefined) | 92.8%
19 | CCC(=O)OC1=CN2C(=NC(c3ccc(N)cc3)=CC2c2cc(OC)c(OC)c(OC)c2)S1 (centres undefined) | 77.7%
20 | C=C1CCC2C(C)(CO)C(O)CCC2(C)C1C/C=C1/C(=O)OCC1Oc1ccccc1C (centres undefined) | 91.8%
21 | CCCCCCCC/C=C/CCCCCCCC1=NC(C)(C)CN1C(C)(C)CO | 65.1%
22 | CN(C)c1cccc2c(S(=O)(=O)/N=C(\N)Nc3nc4ccccc4s3)cccc12 | 84.2%
23 | N/C(=N\S(=O)(=O)c1ccccc1)Nc1nc2ccccc2s1 | 96.9%
24 | COc1ccc(Nc2[nH]n3c(=O)cc(C)nc3c2C(N)=O)c(OC)c1 | 113%
